Source: PubChem BioAssay AID720504 (National Center for Advancing Translational Sciences (NCATS), 2013)
The campaign covered roughly 360,000 compounds. About 10,000 (2.8%) were called active. Inconclusive results (about 4%) are left out. Calls follow the shape of the dose curve; as a rule, active = well fitted inhibition curve with a large enough effect; inconclusive = small, poorly fitted or top-dose-only effect; inactive = flat fitted curve, though single readings scatter. The full list was thinned out, with actives kept by preference.

Target: Serine/threonine-protein kinase PLK1 (Homo sapiens) (UniProt P53350)
Assay: qHTS for Inhibitors of PLK1-PDB (polo-like kinase 1 - polo-box domain): Primary Screen; also: nearly all actives have a fitted effect of over 65% in size; as to max response, negative = inhibition: series mostly up to about 57 µM
Settings: Plk1 PBD binding of FITC phosphopeptide, fluorescence polarization
% is scaled to controls: 0 for no effect and ±100 for the full control effect; potency is read from the fitted curve at half-maximal effect.

Sequence of Serine/threonine-protein kinase PLK1 (Homo sapiens) (P53350 whole entry, looked up, the tested form may be a part): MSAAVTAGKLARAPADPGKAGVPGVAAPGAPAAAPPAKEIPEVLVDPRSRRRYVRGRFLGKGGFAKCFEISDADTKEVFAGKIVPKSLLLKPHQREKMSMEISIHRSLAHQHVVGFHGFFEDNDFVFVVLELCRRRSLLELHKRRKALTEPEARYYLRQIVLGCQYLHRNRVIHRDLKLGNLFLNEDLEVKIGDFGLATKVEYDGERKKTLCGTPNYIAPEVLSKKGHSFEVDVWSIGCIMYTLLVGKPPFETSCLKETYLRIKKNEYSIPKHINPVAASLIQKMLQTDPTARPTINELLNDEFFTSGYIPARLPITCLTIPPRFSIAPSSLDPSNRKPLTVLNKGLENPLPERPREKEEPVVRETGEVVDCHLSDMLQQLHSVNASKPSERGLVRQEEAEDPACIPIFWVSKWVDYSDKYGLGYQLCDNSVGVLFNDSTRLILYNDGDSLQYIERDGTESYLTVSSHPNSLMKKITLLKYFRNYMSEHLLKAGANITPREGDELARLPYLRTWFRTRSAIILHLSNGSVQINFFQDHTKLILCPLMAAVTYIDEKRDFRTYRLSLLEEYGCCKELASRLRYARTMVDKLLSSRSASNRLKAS

| SMILES | max response, negative = inhibition | Potency |
| --- | --- | --- |
| Cc1ccc([C@H]2C[C@H](O)[C@@H](n3cc(COC(=O)c4ccccc4)nn3)CN2CC2CCCCC2)cc1 | 7.82% (inactive) | – |
| O=[N+]([O-])c1c(NCCO)cc(Sc2nc3ccccc3s2)c2nonc12 | – | 1.68 µM (active) |
| COC(=O)c1ccccc1N=Nc1c(C)[nH][nH]c1=O | – | 23.8 µM (active) |
| CCN(CCN(C)C)C(=O)c1ccc2nc(C)c(N(C)C(=O)CCc3ccccc3)n2c1 | 2.39% (inactive) | – |
| CCCCC(=O)N(C)c1c(CC)nc2c(OCc3ccc(Cl)cc3Cl)cccn12 | -5.31% (inactive) | – |
| CC(=O)N(C1=C(Cl)C(=O)c2ccccc2C1=O)c1ccc(C(=O)O)cc1 | – | 2.99 µM (active) |
| CSCCC(c1nnnn1Cc1ccccc1)N1CCN(C/C=C/c2ccccc2)CC1 (stereo not drawn) | -5.15% (inactive) | – |
| CCOC(=O)c1c(NC(=O)CSc2cn(CC)c3ccccc23)sc2c1CCC2 | -5.08% (inactive) | – |
| Cc1ccc2nc(-c3ccccc3)c(CC3CCCCC3)n2c1 | -7.91% (inactive) | – |
| COc1ccc(C(C)C)cc1-c1ccc2nncn2c1 | -3.26% (inactive) | – |
| C[C@H]1CN([C@@H](C)CO)C(=O)c2cc(C3=CCCCC3)cnc2O[C@@H]1CN(C)C(=O)Cc1ccccc1 | -26.3% (inactive) | – |
| CC1=C/C(=N\OS(=O)(=O)c2ccccc2)C=CC1=O | – | 1.26 µM (active) |
| Cc1ccc(S(=O)(=O)CC(=O)Nc2sc(C)c(C)c2C(N)=O)cc1 | -9.45% (inactive) | – |
| C[C@H]1CN([C@@H](C)CO)C(=O)CCCn2cc(nn2)CO[C@@H]1CN(C)S(=O)(=O)c1ccccc1C#N | -15.7% (inactive) | – |
| O=[N+]([O-])c1ccc(N2CCSCC2)cc1O | 2.23% (inactive) | – |
| COc1ccc(S(=O)(=O)NCC(=O)NCc2cc(=O)n(C)c(=O)n2C)cc1F | -15.2% (inactive) | – |
| COc1cccc(CNc2nc(NCc3cccs3)nc3ccsc23)c1 | -6.78% (inactive) | – |
| O=S1(=O)CC(N2CCN(Cc3ccccc3F)CC2)CN1Cc1cn(Cc2cccc(C(F)(F)F)c2)nn1 (stereo not drawn) | -2.54% (inactive) | – |
| CC(=O)NCCC(=O)Nc1cc(S(=O)(=O)N2CCOCC2)ccc1N1CCOCC1 | -0.805% (inactive) | – |
| Fc1cccc(Cc2c(-c3ccc(Cl)cc3)nc3ccc(Cl)cn23)c1 | 9.81% (inactive) | – |
| Cc1ccc([C@@H]2CC(=O)[C@@H]3CN(S(=O)(=O)c4ccc(C)cc4)[C@H](c4ccccc4F)C[C@@H]3N2S(=O)(=O)c2ccc(Cl)cc2)cc1 | 3.58% (inactive) | – |
| Cc1cc(C(=O)N2CCCC2(C)C(=O)O)c(C)o1 (stereo not drawn) | -5.24% (inactive) | – |

| SMILES | max response, negative = inhibition | Potency |
| --- | --- | --- |
| CC1=NOC(=O)/C1=C\c1ccccc1 | – | 16.8 µM (active) |
| CCc1ccc(C2C(C#N)=C(N)N(N(C)C)C3=C2C(=O)CCC3)s1 (stereo not drawn) | 2.14% (inactive) | – |
| CCc1c(N=O)c(-c2ccccc2)n(O)[n+]1[O-] | -2.08% (inactive) | – |
| COC(=O)[C@]12CCCCC=C1N(Cc1cccc3ccccc13)C(=O)[C@H](CC(=O)N1CCOCC1)C2 | -13.4% (inactive) | – |
| OC(c1ccc(Cl)cc1)c1ncc(-c2ccc(Cl)cc2)[nH]1 (stereo not drawn) | 5.29% (inactive) | – |
| Clc1ccc2c(c1)C1=C(C(c3ccncc3)O2)C(c2ccc(Br)cc2)n2ncnc2N1 (stereo not drawn) | -0.898% (inactive) | – |
| CC1=C(C(=O)N2CCOCC2)CC(CC(=O)NCc2ccco2)C(=O)N1Cc1ccc(F)cc1 (stereo not drawn) | -9% (inactive) | – |
| Cc1ccc(OC(=O)CCC(=O)Nc2ccc(Br)cc2)cc1 | -3.3% (inactive) | – |
| NC(=O)C1(N2CCCC2)CCN(Cc2ccccc2)CC1 | -7.37% (inactive) | – |
| Cc1ccccc1C#CC1=CC(=O)CC(C)(C)C1 | -11.2% (inactive) | – |
| CCCNC(=O)C1(C)CCN(Cc2ccc(Cl)c(Cl)c2)C1 (stereo not drawn) | -1.65% (inactive) | – |
| Cc1[nH]c2ccccc2c1C(=O)CN1CCCC(C)C1 (stereo not drawn) | -2.14% (inactive) | – |
| COc1ccc(N2CCN(C(=S)Nc3ccc(S(N)(=O)=O)cc3)CC2)cc1 | – | 13.4 µM (active) |
| Cc1ccc(C(=O)NCCc2nnc(SCC(=O)Nc3cccc(C(=O)O)c3)n2C)cc1 | 1.64% (inactive) | – |
| O=C(CCc1ccccc1)Nc1nn[nH]n1 | – | 26.7 µM (active) |
| O=C(Nc1nc(-c2ccncc2)cs1)C1COc2ccccc2O1 (stereo not drawn) | – | 3.36 µM (active) |
| O=C(O)CC/C(=C\c1cc2c(cc1Br)OCO2)c1nc2ccccc2s1 | – | 23.8 µM (active) |
| CCN(Cc1ccncc1)C(=S)Nc1ccccc1C | -0.726% (inactive) | – |
| O=C1NC(O)CCN1C1CC(O)C(CO)O1 (stereo not drawn) | -1.57% (inactive) | – |
| COc1ccc(N2CCN(C(=O)C3CCN(C(=O)c4ccccc4Cl)CC3)CC2)cc1 | 1.62% (inactive) | – |
| CC(=O)c1ccccc1NC(=O)COC(=O)C1COc2ccccc2O1 (stereo not drawn) | 4.38% (inactive) | – |
| Cc1c(NC(=O)CSc2cccc3cccnc23)c(=O)n(-c2ccccc2)n1C | – | 16.8 µM (active) |

| SMILES | max response, negative = inhibition | Potency |
| --- | --- | --- |
| Cc1cc2oc(=O)cc(CN(C)Cc3ccccc3)c2cc1Cl | -6.49% (inactive) | – |
| CCCNC(=O)C1(C)CCN1C(=O)Cc1ccc(-c2ccccc2)cc1 (stereo not drawn) | -9.86% (inactive) | – |
| O=C(Cc1ccc([N+](=O)[O-])cc1)NCCS(=O)(=O)N1CCN(c2ccccc2)CC1 | -7.66% (inactive) | – |
| COC(=O)C[C@@H]1C=C[C@@H](NC(=O)c2cccnc2)[C@@H](CO)O1 | -16.8% (inactive) | – |
| CC(C)(C)c1cc(CN2CCN(CCC#N)CC2)cc(C(C)(C)C)c1O | – | 8.44 µM (active) |
| Cc1ccc(S(=O)(=O)NCCSc2ccccc2)cc1[N+](=O)[O-] | 1.72% (inactive) | – |
| CCOC(=O)[C@]12CCCC=C1N(CCC1=CCCCC1)C(=O)[C@H](CC(=O)N1CCOCC1)C2 | -15.5% (inactive) | – |
| CCCCCNC(=O)C1C(=O)Nc2ccccc2C(=O)N1C(C)(C)C (stereo not drawn) | -13.8% (inactive) | – |
| OC[C@@H]1CN(Cc2cccs2)C[C@H](n2cnc3c(NC4CCCC4)ncnc32)O1 | -8.04% (inactive) | – |
| CN(Cc1ccccc1)C(=O)CCNC(=O)Cn1cnc2ccccc2c1=O | -6.79% (inactive) | – |
| Cc1ccc(S(=O)(=O)/N=C(/Nc2ccccn2)c2ccc(Cl)cc2)cc1 | -1.19% (inactive) | – |
| CC(=O)c1cccc(-c2cnc3c(NC=O)cc(-c4ccc(N5CCN(C)CC5)cc4)cn23)c1 | 2.15% (inactive) | – |
| Cc1ccnc(NS(=O)(=O)c2ccc(NC(=O)c3ccc(S(=O)(=O)N(C)C)cc3)cc2)n1 | – | 26.7 µM (active) |
| O=C1NC[C@H](Cc2ccc(O)cc2)N(C[C@H]2CCCN2C[C@H](Cc2ccccc2)N2C[C@H](Cc3ccccc3)N(CCc3ccccc3)C(=O)C2=O)C1=O | -6.61% (inactive) | – |
| CC1(C(=O)NS(=O)(=O)c2ccccc2)CCN1C(=O)c1ccccc1 (stereo not drawn) | -4.3% (inactive) | – |
| O=C(Nc1cccc2ccccc12)NC1CC1 | -14.1% (inactive) | – |
| CC(C)(C)c1ccc(S(=O)(=O)NC(=O)C2(C)CCN2C(=O)CC2CC2)cc1 (stereo not drawn) | -12% (inactive) | – |
| Cc1nnc(SCC(=O)N2CCOCC2)[nH]c1=O | -7.51% (inactive) | – |
| Nc1cccc(-c2cncc(N3CCN(Cc4ccccn4)CC3)n2)c1 | -6.49% (inactive) | – |
| COc1ccc(S(=O)(=O)N2CCCCC2)cc1C(=O)NC1CCS(=O)(=O)C1 (stereo not drawn) | 5.08% (inactive) | – |
| Cc1ccc(S(=O)(=O)N[C@H](CO)C(C)C)cc1 | -4.56% (inactive) | – |
| O=C(NCc1cccnc1)Nc1ccccc1F | -0.233% (inactive) | – |

| SMILES | max response, negative = inhibition | Potency |
| --- | --- | --- |
| CCOc1cccc(/C=N/N2C(=O)CSC2=S)c1O | – | 11.9 µM (active) |
| Cc1ccc([C@H]2C[C@H](O)[C@@H](n3cc(COC(=O)c4ccccc4)nn3)CN2C(=O)C2CCCCC2)cc1 | -1.5% (inactive) | – |
| Fc1ccc(OCc2nn3c(Cn4nnc5ccccc54)nnc3s2)cc1 | – | 11.9 µM (active) |
| CCc1ccc(N(CC(=O)NCc2cccnc2)S(=O)(=O)c2ccccc2)cc1 | -2.42% (inactive) | – |
| Cc1ccc(CSc2nsc(C)c2C#N)cc1 | – | 15 µM (active) |
| Cc1ccc(-n2nc3c(=O)n(C(C)C(=O)NCc4ccc5c(c4)OCO5)nc(C)c3c2C)cc1 (stereo not drawn) | -18.3% (inactive) | – |
| COc1ccc(NS(=O)(=O)c2ccc(NC(=S)NC(=O)CC(C)C)cc2)cc1 | -14.2% (inactive) | – |
| C1=C(CCNc2ncnc3c2cnn3-c2ccccc2)CCCC1 | – | 3.36 µM (active) |
| CN(C)CCCn1c(=O)n(Cc2ccccc2)c(=O)c2c3c(sc21)CCCCC3 | -1.79% (inactive) | – |
| Cc1cc(C)c2c(=O)n3c(nc2c1)C(CC(C)C)NC(=O)c1cc2ccccc2cc1-3 (stereo not drawn) | 1.09% (inactive) | – |
| O=[N+]([O-])c1cc(Cl)cc(/C=N/NC(=S)Nc2cc(S(=O)(=O)N3CCOCC3)ccc2Cl)c1O | – | 10.6 µM (active) |
| COc1cccc(NC(=O)CN2CCN(CC(=O)Nc3ccccc3Cl)CC2)c1 | -1.84% (inactive) | – |
| O=c1[nH]c2ccccc2s1 | -9.39% (inactive) | – |
| CC1(C(=O)Nc2cccc3c2CCCC3)CCN1C(=O)C1(c2ccccc2)CC1 (stereo not drawn) | 2.66% (inactive) | – |
| COc1ccc(OC)c(C(O)c2ncc(-c3cccc(C(F)(F)F)c3)[nH]2)c1 (stereo not drawn) | 6.6% (inactive) | – |
| C[C@H](CO)N1C[C@H](C)[C@H](CN(C)C(=O)Nc2ccc3c(c2)OCO3)Oc2ncc(Br)cc2C1=O | -14.4% (inactive) | – |
| COCOCCn1cc(CN2CCS(=O)(=O)N(Cc3ccc(-c4cccc(N(C)C)c4)cc3)C(CC(C)C)C2=O)nn1 (stereo not drawn) | -14.2% (inactive) | – |
| O=C(Nc1ccc(S(=O)(=O)N2CCOCC2)cc1)C1CCN(S(=O)(=O)c2ccc(Cl)cc2)CC1 | 3.5% (inactive) | – |
| CC(=O)N1c2ccc(S(=O)(=O)NCCC(=O)N(C)C3CCCCC3)cc2CC1C (stereo not drawn) | – | 2.99 µM (active) |
| CC(=O)Nc1cccc(-c2cc(NC=O)c3ncc(-c4ccc(F)c(Cl)c4)n3c2)c1 | -21.6% (inactive) | – |
| COc1cccc(Nc2nnc(SCC(=O)N3CC(=O)Nc4ccccc43)s2)c1 | – | 26.7 µM (active) |
| FC(F)(F)Oc1ccccc1C(c1nnnn1C1CCCCC1)N1CCN(C/C=C/c2ccccc2)CC1 (stereo not drawn) | -10.7% (inactive) | – |
